An excerpt weighted towards active compounds, which were near 21% of everything screened.
NS1 inh: blocks influenza NS1 protein function. Potency, µM (top dose mostly 46.1 µM). hit rate 0.4% among 270,000. AID 2326; calls by dose curve; note: actives are rising curves; nearly all actives have a fitted effect of over 50% in size
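Recovery from NS1-induced slow growth read by OD600 in budding yeast switched to galactose assay medium (pH 6.0, -URA) at 1:100 dilution. Compound 23 nl per well; the matching strain lacking NS1 serves as control.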
Pf growth 48h: inhibits P. falciparum growth in the first generation, 48 h. P. falciparum luciferase growth in erythrocytes, 48 h. Potency, µM (top dose mostly 28.7 µM), most hits filed as inhibitors. hit rate 5.9% among 310,000
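Growth was read as firefly luciferase luminescence after a 48 h, 37 C, 5% CO2 exposure of compounds to reporter-bearing P. falciparum cultures (0.1% parasitemia, 2% hematocrit final) in Albumax-supplemented RPMI 1640.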
Sm TGR inh: inhibitors of Schistosoma mansoni thioredoxin glutathione reductase; Q962Y6; purified TGR, DTNB reduction, TNB absorbance 405 nm; Potency, µM (highest dose often 114 µM), actives largely listed as inhibitors; hit rate 3% among 360,000; note: nearly all actives have a fitted effect of over 60% in size
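First, TGR (20 nM dispensed) and NADPH were mixed with compound. Second, a 15 min room-temperature incubation followed. Third, further NADPH and then DTNB were added to start the reaction. Finally, TNB absorbance was monitored kinetically.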
Cycloheximide cs: counter-screen hit for Shiga toxin inhibitors, cycloheximide. cell reporter, cycloheximide protein synthesis inhibition counterscreen. max response, %. hit rate 12% among 300,000. AID 2314; in the data active = max response mostly above about 13%, no sharp cut-off; inactive = mostly below about 14%; note: read at 38.3 µM for the half of the compounds with a filed dose
Pf growth 96h: P. falciparum growth inhibition at 96 hours; P. falciparum luciferase reporter growth, 96 h; Potency, µM (top dose mostly 28.7 µM), actives largely listed as inhibitors; hit rate 6.9% among 320,000; AID 504834
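Delayed-death screen, second-generation endpoint: infected erythrocytes, 2% hematocrit, 0.05% parasitemia final; 96 hours at 37 C, 5% CO2; luciferase detection reagent; luminescence decrease equals reduced growth.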
Shiga inhibitor: Shiga toxin inhibition; Vero cells, Shiga toxin protein synthesis inhibition reporter; inhibition, % at 38.7 µM; hit rate 9.2% among 290,000; in the data active = inhibition mostly above about 28%, no sharp cut-off; inactive = mostly below about 43%
Hits are given with their value; i = inactive; ? = inconclusive; nt = no result shown; [ ] = remark or other dose. Unless noted, calls come from the whole dose curve; as a rule, active = well fitted curve in the direction sought with a large enough effect; inconclusive = small, poorly fitted or top-dose-only effect, or another doubt; inactive = no such curve, though single readings can be large; an effect the other way counts as inactive or inconclusive.

SMILES	NS1 inh	Pf growth 48h	Sm TGR inh	Cycloheximide cs	Pf growth 96h	Shiga inhibitor
CC(=O)Nc1ccc(/C=C(\C#N)C(=O)NC2CCCCC2)cc1	i	i	i	i	i	i
Cc1cc(C)c2nc(N3C(=O)C(O)=C(C(=O)c4ccco4)C3c3ccc(O)cc3)sc2c1 (centres undefined)	nt	?	i	nt	i	nt
Cc1cc(N2CCN(c3ccccc3)CC2)n2c(n1)nc1ccccc12	i	5.9µM	i	i	?	i
CC(Sc1nccn1C)C(=O)Nc1ccccc1C#N (centres undefined)	nt	nt	i	nt	nt	nt
Cn1cccc1Cc1nnc(SCC(=O)Nc2ccccc2F)n1-c1ccc(F)cc1	i	13.1µM	?	i	?	i
O=C(Nc1cccc2ccccc12)c1cc2c(cc1Br)OCO2	i	i	i	i	i	i
CN(C)S(=O)(=O)c1ccc(N2CCCC2)c(C(=O)OCC(=O)NC2(C#N)CCCCC2)c1	nt	?	i	nt	?	nt
CCCCCn1c(=O)[nH]c2cc(C(=O)N3CCN(c4ccc(C(C)=O)cc4)CC3)ccc2c1=O	i	?	i	i	12µM	i
CSc1nc(-c2ccccc2)nn1C(=O)c1ccc(C)cc1	i	i	i	15	i	i
CCCCOc1ccc(-c2nnc(N)s2)cc1	i	i	i	21	?	i
Cc1nn(-c2ccccc2)c(C)c1/C=N/NC(=O)c1ccccc1O	i	3.7µM	i	41.7	6.57µM	38.2
COc1ccc(S(=O)(=O)N(CC(=O)NCCC(C)C)c2ccccc2)cc1OC	i	?	i	i	i	i
CC(C)c1ccc(N2C(=O)NC(=O)/C(=C\C=C\c3ccco3)C2=O)cc1	nt	i	?	i	i	i
O=C(NC1CCN(C(=O)N2c3ccccc3Sc3ccccc32)CC1)c1ccccc1Cl	i	?	i	i	?	i
O=C(CNc1ccc(F)cc1Cl)Nc1cccc(S(=O)(=O)N2CCCCC2)c1	nt	?	i	nt	?	nt
Cc1cccc(N(CC(O)CN2CCCC2)S(=O)(=O)c2ccccc2)c1 (centres undefined)	i	i	i	i	i	i
CCn1cc(C(=O)O)c(=O)c2cnc(N3CCN(C(=S)Nc4ccccc4Cl)CC3)nc21	i	0.37µM	i	i	0.83µM	i
COc1ccccc1/C=N/n1c(N)c(S(=O)(=O)c2cccs2)c2nc3ccccc3nc21	i	6.6µM	i	i	nt	i
COc1ccc(C2=NC(C)(C)Cc3cc(OC)c(OC)cc32)cc1OC	i	i	i	i	?	nt
CCN(C(=O)c1ccc(NC(=O)c2ccco2)cc1)c1ccccc1	i	?	i	i	9.3µM	i
Cc1ccc(C(=O)NCCCc2ccccc2)c(C)c1	i	i	nt	42	i	60
COc1ccc(/C=N/NC(=O)c2cc(-c3cccnc3)nc3ccccc23)c(OC)c1	nt	i	i	i	i	i
O=C(NCCC1=CCCCC1)c1ccc2c(c1)N(Cc1ccc(Cl)cc1)C(=O)c1ccccc1S2=O (centres undefined)	nt	nt	i	nt	nt	nt
CCS(=O)(=O)N1Cc2ccccc2CC1C(=O)Nc1ncc(C)s1 (centres undefined)	i	i	i	40	i	108
Cc1cccc(-c2nc3c4ccccc4nc(NCCc4ccccc4)n3n2)c1	nt	nt	i	nt	nt	nt
SMILES	NS1 inh	Pf growth 48h	Sm TGR inh	Cycloheximide cs	Pf growth 96h	Shiga inhibitor
COc1ccc(OC)c(N(CC(=O)NN=C2CCN(C)CC2)S(=O)(=O)c2ccccc2)c1	i	i	i	i	i	i
NS(=O)(=O)c1ccc(NC(=S)Nc2ccc(F)c(F)c2)cc1	i	i	25.1µM	i	i	i
CCCc1cc2c(=O)c(-c3nc4ccccc4s3)c(COCC(=O)O)oc2cc1O	nt	i	40µM	43	i	95
Cc1ccc(C2/C(=C(/O)c3cnn(-c4ccccc4)c3C)C(=O)C(=O)N2CCN2CCOCC2)o1 (centres undefined)	i	nt	22µM	56	nt	75
COc1cccc(C(=O)c2c[nH]c(C(=O)NCc3ccco3)c2)c1	i	i	i	23	i	i
CC1CCN(S(=O)(=O)c2ccc3c(ccc(=O)n3CC(=O)NCc3ccccc3Cl)c2)CC1	nt	nt	i	nt	nt	nt
CN(C)c1cccc(C(=O)Nc2nnc(Cc3ccccc3)s2)c1	i	i	i	26	i	96
COc1ccccc1/C=C/C(=O)c1ccccc1	i	i	?	54.6	i	68.6
Cn1c(C(=O)NCCc2ccccc2)cc2c(=O)n3ccccc3nc21	nt	nt	i	nt	nt	nt
C=CCn1c(C)cc(C(=O)CSc2nnc(-c3cccc(S(=O)(=O)N(CC)CC)c3)o2)c1C	?	10µM	i	i	?	i
CCOC(=O)C1CCCN(C(=O)c2ccc(C(=O)c3ccccc3)cc2)C1 (centres undefined)	nt	i	i	nt	i	nt
Cn1c(=O)c2c([nH]c(=S)n2Cc2ccc(Cl)cc2)n(C)c1=O	i	i	i	i	?	i

Screens from PubChem.
